Test results: PubChem BioAssay (EPA / NIEHS)
The source made the active and inactive calls. How the source made its calls: active means hit-call score of the fitted dose curve at least 0.9, where 1 is the maximum; inactive means score below 0.9.

What was measured:
[1] = IUF_NPC1b_proliferation_BrdU_72hr: Leibniz Research Institute for Environmental Medicine (IUF) 72-hour Neural Progenitor Cell Bromodeoxyuridine (BrdU) Proliferation Assay (NPC1b) (AID 2284207)
How it was run: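 Luminescent BrdU ELISA measured DNA synthesis during the last 16 h of a 72 h exposure of primary human neural progenitor spheres grown with EGF and FGF. Signal was fitted relative to DMSO controls.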

[2] = IUF_NPC1a_proliferation_area_72hr: Leibniz Research Institute for Environmental Medicine (IUF) 72-hour Neural Progenitor Cell Proliferation Area Assay (NPC1a) (AID 2284208)
How it was run: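 Spheres of 0.3 mm are plated singly in growth-factor medium and exposed from day 0. After three days at 37C and 5% CO2, sphere area is measured by phase contrast imaging, with activity referenced to DMSO.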

[3] = IUF_NPC1_viability_72hr: Viability Assessment at 72 hours in the Leibniz Research Institute for Environmental Medicine (IUF) Neural Progenitor Cell Proliferation Assay (NPC1) (AID 2284209)
How it was run: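 Three-day continuous exposure of human neural progenitor spheres under EGF/FGF-driven proliferation; cell viability scored by alamar blue signal versus DMSO.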

[4] = CCTE_Mundy_HCI_Cortical_Synap_Neur_Matur_NeuriteSpotCountPerNeuriteLength: CCTE's Synaptogenesis and Neurite Maturation Assay in rat cortical cells for Neurite Spot Count per Neurite Length, Mundy Lab (AID 2284210)
How it was run: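 Read-out: synaptophysin puncta counted along MAP2-stained neurites, normalised to neurite length, by automated high-content imaging. Rat cortical cells; AraC DIV 5; chemical dosing DIV 7; termination DIV 12. DMSO baseline.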

[5] = CCTE_Mundy_HCI_Cortical_NOG_NeuriteCount: CCTE's Neurite Outgrowth Assay in rat cortical cells for Neurite Count, Mundy Lab (AID 2284212);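 further: cells fixed about two days after chemical exposure began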
How it was run: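 Rat cortical primary cells; compound added 2 h post-plating, 1/10 dilution of working solution. Anti-betaIII-tubulin/AF488 ICC; ArrayScan neurite count vs DMSO.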

[6] = CCTE_Mundy_HCI_Cortical_NOG_NeuriteLength: CCTE's Neurite Outgrowth Assay in rat cortical cells for Neurite Length, Mundy Lab (AID 2284213);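 on AC50: neurites imaged about 48 to 50 h after chemical exposure began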
How it was run: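 First, rat primary cortical cells were plated and, 2 h later, given test chemical as a 1/10 dilution. Finally, βIII-tubulin immunostaining enabled automated imaging of neurite length.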

[7] = CCTE_Mundy_HCI_Cortical_Synap_Neur_Matur_NeuriteLength: CCTE's Synaptogenesis and Neurite Maturation Assay in rat cortical cells for Neurite Length, Mundy Lab (AID 2284214)
How it was run: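 DMSO-normalised neurite length, from high-content imaging of anti-MAP2-stained rat cortical cells fixed at DIV 12. Glia were suppressed with AraC (DIV 5) before chemical exposure from DIV 7.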

[8] = CCTE_Mundy_HCI_Cortical_Synap_Neur_Matur_NeuriteSpotCountPerNeuron: CCTE's Synaptogenesis and Neurite Maturation Assay in rat cortical cells for Neurite Spot Count per Neuron Count, Mundy Lab (AID 2284215)
How it was run: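 Rat cortical primary cultures; AraC DIV 5 to arrest glia; dosing + media change DIV 7; fixed DIV 12. Anti-MAP2/anti-synaptophysin, Hoechst nuclei; HCI puncta count per neuron, positive fitting direction vs DMSO.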

[9] = UKN4_HCS_LUHMES_neurite_outgrowth: University of Konstanz (UKN) Leist Lab Neurite Outgrowth Assay in human LUHMES cells (UKN4) (AID 2284206); conditions: actives raise or lower the signal
How it was run: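 Neurite area in dopaminergic-model LUHMES neurons is measured by high-content imaging of calcein-AM after 24 h treatment starting shortly after day-2 replating; Hoechst staining tracks viability.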

[10] = CCTE_Mundy_HCI_Cortical_Synap_Neur_Matur_BPCount: CCTE's Synaptogenesis and Neurite Maturation Assay in rat cortical cells for Branch Point Count, Mundy Lab (AID 2284211)
How it was run: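 In this multiplexed morphology assay, cortical cells from rat receive chemicals at DIV 7 and are fixed at DIV 12, then immunostained and imaged; branch points are counted, with DMSO as baseline.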

Measured: AC50

O=C1NS(=O)(=O)c2ccccc21
not listed: [9] | [10]
inactive: all other assays above

Nc1ccn([C@@H]2O[C@H](CO)[C@@H](O)C2O)c(=O)n1 (stereo partly drawn)
active: [6] 5.88 µM | [7] 17.1 µM | [8] 15.9 µM
inactive: [9] | [4]

CN(Cc1cnc2nc(N)nc(N)c2n1)c1ccc(C(=O)N[C@@H](CCC(=O)O)C(=O)O)cc1
inactive: [4] | [5] | [6] | [8]
active: [10] 0.0449 µM | [7] 0.0328 µM

CC(=O)Nc1ccc(O)cc1
not listed: [5] | [9] | [10]
inactive: all other assays above

O=C(CCCN1CCC(O)(c2ccc(Cl)cc2)CC1)c1ccc(F)cc1
inactive: [1] | [2] | [3]
active: [9] 13.1 µM | [4] 50 µM | [6] 6.16 µM | [7] 21.2 µM | [8] 17.8 µM

CC(C)c1c(C(=O)Nc2ccccc2)c(-c2ccccc2)c(-c2ccc(F)cc2)n1CC[C@@H](O)C[C@@H](O)CC(=O)O
active: [1] 1.7 µM | [4] 6.94 µM | [10] 0.779 µM | [5] 0.158 µM | [6] 0.145 µM | [7] 2.82 µM | [8] 3.05 µM
inactive: [2] | [3]
